Experimental data taken from PubChem BioAssay (NCATS).
Records with an inconclusive call do not appear. The source made the active and inactive calls. Calls follow the shape of the dose curve; as a rule, active = well fitted inhibition curve with a large enough effect; inconclusive = small, poorly fitted or top-dose-only effect; inactive = flat fitted curve, though single readings scatter.

Tested on: CP286
Experiment: qHTS profiling for inhibitors of Plasmodium falciparum proliferation (AID 504749); also: nearly all actives have a fitted effect of over 60% in size;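 as to activity, negative = inhibition: 0% = DMSO vehicle and full inhibition = artemisinin control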
Settings: P. falciparum in erythrocytes, SYBR Green DNA, 72 h; series mostly up to 28.7 µM; activity, negative = inhibition: at the top concentration
Procedure, shortened: (§1)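 Three-day growth assay of blood-stage parasites in erythrocytes (0.3% parasitemia, 2.5% hematocrit) at 37 C, 5% CO2, quantified by SYBR Green DNA staining after overnight detergent lysis.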
Potency is read from the fitted curve at half-maximal effect.

| Structure (SMILES) | activity, negative = inhibition | Potency |
| --- | --- | --- |
| CCCCC[C@H](O)/C=C/[C@H]1[C@H](O)CC(=O)[C@@H]1C/C=C\CCCC(=O)O | -0.633% (inactive) | – |
| C(=C\c1ccncc1)/c1ccccc1 | 1.1% (inactive) | – |
| O=C1N=C2SCCN2C(=O)C1Cc1ccc(Cl)cc1 (centres undefined) | -0.133% (inactive) | – |
| CCCCCCCCCCCC(=O)N(CCO)CCO | 1.62% (inactive) | – |
| Cc1nc(NS(=O)(=O)c2ccc(N)cc2)nc(C)c1Br | 0.0117% (inactive) | – |
| O=c1[nH]c(=O)n([C@H]2C[C@H](O)[C@@H](CO)O2)cc1/C=C/Br | -3.06% (inactive) | – |
| CC12CCC(C[N+](C)(CCC[N+](C)(C)C)C1)C2(C)C (centres undefined) | 0.757% (inactive) | – |
| CC(C)NCC(O)COc1ccccc1-n1cccc1 (centres undefined) | -0.519% (inactive) | – |
| F[Si-2](F)(F)(F)(F)F | 0.653% (inactive) | – |
| CN(Cc1ccccc1)Cc1ccccc1 | -2.25% (inactive) | – |
| O=[n+]1ccn([O-])c2ccccc21 | -4.23% (inactive) | – |
| OCC(O)CO | 0.356% (inactive) | – |
| CC(=O)NCCCS(=O)(=O)O | -0.0047% (inactive) | – |
| CCN(CC)CCOc1ccc2nc(N(C)C)sc2c1 | 0.411% (inactive) | – |
| Cc1cccc(Nc2ncccc2C(=O)O)c1C | -0.247% (inactive) | – |
| CCCCC(CC)CCC(CC(C)C)OS(=O)(=O)O (centres undefined) | -4.77% (inactive) | – |
| C[C@H](N)C(=O)N[C@@H](C)P(=O)(O)O | -6.82% (inactive) | – |

| Structure (SMILES) | activity, negative = inhibition | Potency |
| --- | --- | --- |
| CN1CCc2c(c3ccccc3n2Cc2ccccc2)C1 | -29.4% [at 12.8 µM] (inactive) | – |
| CO/N=C(\C(=O)N[C@@H]1C(=O)N2C(C(=O)[O-])=C(C[n+]3cccc4c3CCC4)CS[C@H]12)c1csc(N)n1 | 1.44% (inactive) | – |
| Cc1cc(-c2ccc(N=Nc3ccc4c(S(=O)(=O)O)cc(S(=O)(=O)O)c(N)c4c3O)c(C)c2)ccc1N=Nc1ccc2c(S(=O)(=O)O)cc(S(=O)(=O)O)c(N)c2c1O | 0.089% (inactive) | – |
| CCC(C(=O)NC(N)=O)c1ccccc1 (centres undefined) | 1.39% (inactive) | – |
| Cn1cc(NC(=O)c2cc(NC(=O)c3cc(NC=O)cn3C)cn2C)cc1C(=O)NCCC(=N)N | – | 3.98 µM (active) |
| CCc1ncnc2cc(OC)c(OC)cc12 | -1.11% (inactive) | – |
| Cc1ncc(C[n+]2csc(CCO)c2C)c(N)n1 | 0.712% [at 12.8 µM] (inactive) | – |
| O[C@@H]([C@H](O)[C@H](O)CBr)[C@H](O)CBr | -0.957% (inactive) | – |
| O=[N+]([O-])c1c(Cl)cccc1-c1c[nH]cc1Cl | -10.3% (inactive) | – |
| C[C@@](Cc1ccc(O)c(O)c1)(NN)C(=O)O | -29.1% (inactive) | – |
| CC(=O)Oc1cc(C(F)(F)F)ccc1C(=O)O | 0.0764% [at 12.8 µM] (inactive) | – |
| CCCCC | -0.622% (inactive) | – |
| O=P(O)(O)CP(=O)(O)O | 0.0186% (inactive) | – |
| CCCCC[C@H](O)/C=C/[C@@H]1[C@H]2C/C(=C/CCCC(=O)O)O[C@H]2C[C@H]1O | 0.0564% (inactive) | – |
| C[Si](C)(C)O[Si](C)(C)C | 0.83% (inactive) | – |
| O.O.O.O.O.O.O.O=S(=O)([O-])[O-].[Co+2] | – | 10 µM (active) |
| CCOC(=O)c1c[nH]c2cc(OCC(C)C)c(OCC(C)C)cc2c1=O | – | 0.0708 µM (active) |

Tested on: CP291
Experiment: as above
Settings: P. falciparum in erythrocytes, SYBR Green DNA, 72 h; series mostly up to 28.7 µM; activity, negative = inhibition: at the top concentration
Procedure, shortened: as §1

| Structure (SMILES) | activity, negative = inhibition | Potency |
| --- | --- | --- |
| CCCCC[C@H](O)/C=C/[C@H]1[C@H](O)CC(=O)[C@@H]1C/C=C\CCCC(=O)O | 16.4% (inactive) | – |
| O=C1N=C2SCCN2C(=O)C1Cc1ccc(Cl)cc1 (centres undefined) | -3.19% (inactive) | – |
| CCCCCCCCCCCC(=O)N(CCO)CCO | 1.44% (inactive) | – |
| Cc1nc(NS(=O)(=O)c2ccc(N)cc2)nc(C)c1Br | 10.7% (inactive) | – |
| O=c1[nH]c(=O)n([C@H]2C[C@H](O)[C@@H](CO)O2)cc1/C=C/Br | -11.6% (inactive) | – |
| CC12CCC(C[N+](C)(CCC[N+](C)(C)C)C1)C2(C)C (centres undefined) | 3.5% (inactive) | – |
| CC(C)NCC(O)COc1ccccc1-n1cccc1 (centres undefined) | -1.33% (inactive) | – |
| F[Si-2](F)(F)(F)(F)F | -1.18% (inactive) | – |
| CN(Cc1ccccc1)Cc1ccccc1 | 0.072% (inactive) | – |
| O=[n+]1ccn([O-])c2ccccc21 | -16% (inactive) | – |
| OCC(O)CO | -1.87% (inactive) | – |
| CC(=O)NCCCS(=O)(=O)O | -2.69% (inactive) | – |
| CCN(CC)CCOc1ccc2nc(N(C)C)sc2c1 | 0.638% (inactive) | – |
| Cc1cccc(Nc2ncccc2C(=O)O)c1C | 6.63% (inactive) | – |
| CCCCC(CC)CCC(CC(C)C)OS(=O)(=O)O (centres undefined) | 4.59% (inactive) | – |
| C[C@H](N)C(=O)N[C@@H](C)P(=O)(O)O | -3.1% (inactive) | – |
| CC(=O)Nc1ccc(NC(=S)NC(=O)c2ccc(C(C)(C)C)cc2)cc1 | -8.27% (inactive) | – |
| CN1CCc2c(c3ccccc3n2Cc2ccccc2)C1 | -17.7% [at 12.8 µM] (inactive) | – |

| Structure (SMILES) | activity, negative = inhibition | Potency |
| --- | --- | --- |
| CO/N=C(\C(=O)N[C@@H]1C(=O)N2C(C(=O)[O-])=C(C[n+]3cccc4c3CCC4)CS[C@H]12)c1csc(N)n1 | -3.41% (inactive) | – |
| Cc1cc(-c2ccc(N=Nc3ccc4c(S(=O)(=O)O)cc(S(=O)(=O)O)c(N)c4c3O)c(C)c2)ccc1N=Nc1ccc2c(S(=O)(=O)O)cc(S(=O)(=O)O)c(N)c2c1O | 13.8% (inactive) | – |
| CCC(C(=O)NC(N)=O)c1ccccc1 (centres undefined) | -3.35% (inactive) | – |
| Cn1cc(NC(=O)c2cc(NC(=O)c3cc(NC=O)cn3C)cn2C)cc1C(=O)NCCC(=N)N | – | 9.53 µM (active) |
| CCc1ncnc2cc(OC)c(OC)cc12 | 2.81% (inactive) | – |
| Cc1ncc(C[n+]2csc(CCO)c2C)c(N)n1 | -4.76% [at 12.8 µM] (inactive) | – |
| O[C@@H]([C@H](O)[C@H](O)CBr)[C@H](O)CBr | -0.056% (inactive) | – |
| O=[N+]([O-])c1c(Cl)cccc1-c1c[nH]cc1Cl | -11% (inactive) | – |
| C[C@@](Cc1ccc(O)c(O)c1)(NN)C(=O)O | 1.62% (inactive) | – |
| CC(=O)Oc1cc(C(F)(F)F)ccc1C(=O)O | 2.62% [at 12.8 µM] (inactive) | – |
| CCCCC | -10.2% (inactive) | – |
| O=P(O)(O)CP(=O)(O)O | -1.53% (inactive) | – |
| CCCCC[C@H](O)/C=C/[C@@H]1[C@H]2C/C(=C/CCCC(=O)O)O[C@H]2C[C@H]1O | -7.85% (inactive) | – |
| C[Si](C)(C)O[Si](C)(C)C | -1.2% (inactive) | – |
| O.O.O.O.O.O.O.O=S(=O)([O-])[O-].[Co+2] | – | 9.53 µM (active) |
| Cc1c(C)c2c(c(C)c1OC(=O)CCC(=O)O)CC[C@@](C)(CCC[C@H](C)CCC[C@H](C)CCCC(C)C)O2 | -8.47% (inactive) | – |
| CCOC(=O)c1c[nH]c2cc(OCC(C)C)c(OCC(C)C)cc2c1=O | – | 0.0757 µM (active) |
